From PubChem BioAssay (Tox21)
Several values for one entry are separate records, joined by “and”; a condition that tells them apart may be missing. Equal values may be shown once. Results filed as inconclusive are left out. Where a structure was tested more than once in an assay, its records may differ in their call. Activity calls are given as the source filed them. Calls follow the shape of the full dose curve.

Assay: Nuclear factor erythroid 2-related factor 2/antioxidant responsive element (Nrf2/ARE) small molecule agonists: luciferase reporter gene qHTS assay in human keratinocytes (AID 1919969); also: nearly all actives have a fitted effect of over 35% in size
Details: KeratinoSens HaCaT ARE-luciferase, luminescence, 24 h; series mostly up to 92.4 µM; activity, positive = activation: at the top concentration
Description: National Center for Advancing Translational Sciences [NCATS]
Division of Preclinical Innovation [DPI]
U.S. Environmental Protection Agency [EPA]
National Institutes of Environmental Health Sciences [NIEHS]
National Toxicology Program [NTP]
U.S. Food and Drug Administration [FDA]
Oxidative stress has been implicated in the pathogenesis of a variety of diseases ranging from cancer to neurodegeneration. The antioxidant response element (ARE) signaling pathway plays an important role in the amelioration of oxidative stress. The KeratinoSens (Givaudan, Switzerland) is an in vitro test method which quantifies luciferase induction as a measure of activation of Keap1-Nrf2-antioxidationt/electrophile response element (ARE) dependant pathway in HaCaT human keratinocytes stably transfected with a selectable plasmid. The KeratinoSens assay is a cell-based assay with a reporter cell line to detect potential skin sensitizers by their ability to induce the Nrf2/ARE-response. The activation of the report gene under culture conditions can be detected by ONE-Glo Luciferase Assay System (Promega, Madison, WI). This cell line has been used to screen the Tox21 10K compound library to identify agonists that induce oxidative stress. The cytotoxicity of the Tox21 compound library against the KS-ARE cell line was tested in parallel by measuring the cell viability using CellTiter- Fluor assay system (Promega, Madison, WI) in the same wells.
HaCaT derived cell line KeratinoSens were dispensed at 1,500 cells/5uL/well in 1536-well white wall/solid bottom plates using a Multidrop Combi (ThermoFisher Scientific, Waltham, MA) dispenser. After the assay plates were incubated at 37 C/5% CO2 for 5 h, 23 nL of compounds dissolved in DMSO, positive controls or DMSO only was transferred to the assay plate by a pintool workstation (Kalypsys, San Diego, CA). The plates were incubated at 37 C/5% CO2 for 23 h, followed by addition of 1uL/well of CellTiter-Fluor reagent into the assay plates using a Flying Reagent Dispenser (Aurora Discovery, San Diego, CA) for cell viability readout that measures cytotoxicity. After 1 h incubation at 37 C/5% CO2 the fluorescence intensity was measured using a ViewLux (PerkinElmer, Shelton, CT) plate reader. Then 4uL/well of One-Glo were added using a Flying Reagent Dispenser. After the plates were incubated at room temperature for 30 min, the luminescence intensity in the assay plates was measured using ViewLux plate reader.
% is scaled to controls: 0 for no effect and ±100 for the full control effect; potency is read from the fitted curve at half-maximal effect.

Compound | Potency | activity, positive = activation
CCCCCCCCCc1ccc(O)cc1 | inactive | –
C=CC(=O)OCC(CC)(COC(=O)C=C)COC(=O)C=C | 2.8 µM (active) and 6.11 µM (active) | –
Oc1ccc(Cl)cc1Cc1ccccc1 | 22 µM (active) and inactive | –
COP(=S)(OC)Oc1ccc(S(=O)(=O)N(C)C)cc1 | – | 8.93% [at 42.5 µM] (inactive)
c1ccc(-c2ccccc2)cc1 | – | 12.2% (inactive)
O=C(CBr)c1ccc(O)cc1 | 68.6 µM (active) | –
Oc1ccc(-c2ccccc2)cc1 | 61.1 µM (active) | –
Cl[C@H]1OCCO[C@@H]1Cl | inactive | –
Cc1ccc(Cl)c(O)c1 | – | 3.63% [at 42.5 µM] (inactive)
CCN(CC)CCO | inactive | –
CC(C)OC(=S)S | 15.4 µM (active) | –
C#CCOC(C(=O)OCCN(C)C)(c1ccccc1)c1ccccc1 | – | 2.6% [at 42.5 µM] (inactive)
COc1cc(OC)nc(Oc2cccc(Oc3nc(OC)cc(OC)n3)c2C(=O)O)n1 | – | -1.26% (inactive)
C=CC(=O)OCCCCCC(C)C | inactive | –
CCOP(=O)(O)OCC (tested in a mixture with another compound) | inactive | –
O=C(CCl)CCl | 28.3 µM (active) and 27.3 µM (active) | –
O=c1n(Cl)c(=O)n(Cl)c(=O)n1Cl | inactive | –
Cc1cc(Cl)ccc1OCCCC(=O)O | inactive | –
Nc1c(Cl)c(Cl)nc(C(=O)O)c1Cl | inactive | –
OC(O)C(Cl)(Cl)Cl | inactive | –

Compound | Potency | activity, positive = activation
O=c1c2ccccc2c(=O)c2c1cc(Cl)c1[nH]c3c([nH]c12)c(Cl)cc1c(=O)c2ccccc2c(=O)c13 | – | -8.29% (inactive)
Cc1[nH]c(=O)n(C(C)(C)C)c(=O)c1Cl | inactive | –
CC(=[OH+])/C=C(/C)[O-].CC(=[OH+])/C=C(\C)[O-].CC(=[OH+])/C=C(\C)[O-].[Al] | – | -15.5% (inactive)
CC(C)C#N | inactive | –
Cc1ccc(CCl)cc1 | – | -3.27% (inactive)
OCC(O)CO | inactive | –
CCCCCCCCCC(CC)c1ccc(S(=O)(=O)O)cc1 (stereo not given) | inactive and 21.7 µM (active) | –
C[Si](Cn1cncn1)(c1ccc(F)cc1)c1ccc(F)cc1 | inactive | –
N[C@@H](Cc1ccc(N(CCCl)CCCl)cc1)C(=O)O | inactive | –
COC(=O)c1cncn1C(C)c1ccccc1 (stereo not given) | – | -0.033% [at 42.5 µM] (inactive)
CC(C)OC(=O)Nc1cccc(Cl)c1 | – | 26.8% (inactive)
Sc1ccccc1Cl | – | -4.98% [at 42.5 µM] (inactive)
Nc1ccncc1 | inactive | –
CC(=NC#N)N(C)Cc1ccc(Cl)nc1 | – | -17.6% (inactive)
CCC(C)c1cc([N+](=O)[O-])cc([N+](=O)[O-])c1O (stereo not given) | inactive | –
Clc1ccc(C(Cl)(Cl)Cl)cn1 | – | 6.43% (inactive)
O=S(=O)(Cl)Cl | – | 0.376% (inactive)
CC(C#N)CCC#N (stereo not given) | inactive | –
C=C(C#N)CCC#N | – | 19.8% (inactive)
COP(=O)(CCC(=O)NCO)OC | – | -2.17% (inactive)
